# In PubChem BioAssay (NCI):
# Compounds without any hit were thinned out: in the full panel of roughly 83,000, 20% have a hit.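 How to read the values: 0–100, growth inhibition (40 = 60% inhibited); 0, no net growth; -100 to 0, cell death (-40 = 40% of starting cells died; -100 = all dead).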 Calls of active or inactive are those of the source. The calls were made as follows: active = growth percent below 10; inactive = the rest.
# System: SK-MEL-28 melanoma
# Experiment: NCI-60 one-dose screen, 48 h (100 = growth as untreated, 0 = no growth, -100 = all killed)
# Conditions: 10 µM unless noted
row,SMILES,growth
1,COc1ccc(C(O)c2cc3c(N)c(C(=O)Nc4cccc(Br)c4)sc3nc2C)cc1 (stereo not given),50.7% (inactive)
2,CC/C(=C(/c1ccc(Cl)cc1)c1ccc(OCCN2CCCCC2)cc1)c1ccc(OC)cc1,82.7% (inactive)
3,CCOC(=O)c1c2c(n3cccc(F)c13)C(=O)c1ncccc1C2=O,37.4% (inactive)
4,CC(=O)O[C@@H]1C[C@]2(C(C)C)O[C@@]1(C)[C@@H]1CCC(C)=C1[C@@H]2OC(=O)/C=C/c1ccccc1,97.3% (inactive)
5,O=C(O)c1ccc(-n2cc(/C=N/Nc3ccccc3)c(-c3ccc(F)cc3F)n2)cc1,74.1% (inactive)
6,O=C(NCc1ccc(Cl)cc1Cl)C1CCC(=O)N1c1cccs1 (stereo not given),93.4% (inactive)
7,CCSc1oc(-c2ccccc2)nc1[P+](c1ccccc1)(c1ccccc1)c1ccccc1,29.8% (inactive)
8,O=C1C(=O)N(Cc2ccc(-c3ccccc3)cc2)c2ccc(OC(F)(F)F)cc21,82.7% (inactive)
9,Cc1nc2sc(C(=O)Nc3ccc(Br)cc3)c(N)c2cc1C(O)c1ccccc1 (stereo not given),67.8% (inactive)
10,O=C(Cn1cc(CSc2nc3ccccc3o2)nn1)Nc1ccc(F)cc1F,114% (inactive)
11,COC(=O)c1nc(-c2ccc(C)cc2)oc1S(=O)(=O)c1cccc(OC)c1,99.2% (inactive)
12,COc1ccc(C/C(C)=C(/c2ccc(OCCN(C)C)cc2)c2ccc(OC(=O)NCc3ccccc3)cc2)cc1,54.6% (inactive)
13,COc1ccc(/C=C(\C#N)n2nnc3cc(F)c(F)cc32)cc1,58.1% (inactive)
14,COC(=O)c1c2c(c(C)[n+]([O-])c1C)C(=O)C(NCc1cccc(OC)c1)=CC2=O,86.6% (inactive)
15,COc1ccc(-c2nc3cc(C(=O)NCc4ccccc4)ccc3n2C2CCCCC2)cc1,92.7% (inactive)
16,CCN(CC)CCn1c2ccc(OC)cc2c2sc3cc(OC)ccc3c(=O)c21,29.7% (inactive)
17,COc1ccc(C(=O)N2c3ccccc3Sc3ccccc32)c(OC)c1,57.9% (inactive)
18,CCN1CCN(C(=O)[C@]23CCC(C)(C)C[C@@H]2C2=CC[C@@H]4[C@@]5(C)CCC(=O)C(C)(C)[C@@H]5CC[C@@]4(C)[C@]2(C)CC3)CC1,64.3% (inactive)
19,Clc1ccc2c(NC3CCC(N4CCOCC4)CC3)ccnc2c1 (stereo not given),97.3% (inactive)
20,CCCOC(=O)Nc1nc2ccc(SCC(C)C)cc2s1,64.9% (inactive)

row,SMILES,growth
1,COc1ccc(Nc2ncc(Br)c(NCCCNC(=O)c3cccs3)n2)cc1,68.4% (inactive)
2,N#Cc1c(-c2ccccc2)cc(-c2ccc(Nc3nc(Nc4ccc(Cl)cc4)nc(Nc4ccc(Cl)cc4)n3)cc2)nc1N,-80.9% (active)
3,COC(=O)c1c(C)c2n(c1C)C(=O)C(c1ccccc1)=C2,91.2% (inactive)
4,COc1ccc(Nc2ncc(Br)c(NCCCNC(=O)C3CCCC3)n2)cc1,57.2% (inactive)
5,C=CCn1c(C)nc2ccc(Nc3nc(Nc4ccc5nc(C)n(CC=C)c5c4)c4ccccc4n3)cc21,-96% (active)
6,O=C(O)c1cn(C2CC2)c2cc(N3CCN(Cc4ccc5ccccc5c4O)CC3)c(F)cc2c1=O,38.6% (inactive)
7,N#C/C(=C\c1c(-c2ccccc2)[nH]c2ccccc12)C(N)=O,97.6% (inactive)
8,COc1ccc(C2CC(c3ccc(Nc4nc(Nc5ccccc5)nc(Nc5ccccc5)n4)cc3)=NN2C(C)=O)cc1 (stereo not given),109% (inactive)
9,COc1cc2c(c(OC)c1OC)CCC(c1cccc(C(=O)Nc3cccc(Cl)c3)c1)O2 (stereo not given),78.1% (inactive)
10,COc1cc(OCc2cccc(Br)c2C)cc(OC)c1C=O,99.5% (inactive)
11,COC1=CC(c2ccc[nH]2)=N/C1=C\c1[nH]c(C)c(C(=O)OC(C)C)c1C,-54.5% (active)
12,CCCc1c(OC(=O)c2ccccc2)nc2[nH]c(=O)sc2c1C,104% (inactive)
13,CN(C)c1ccc(-c2c(C#N)c(N)nn2C(=O)c2ccc(NC(=O)c3ccccn3)cc2)cc1,108% (inactive)
14,CC1CCN(CCOc2ccc(CNc3ccc4nc(CCC5CCCCC5)[nH]c4c3)cc2)CC1,-80.2% (active)
15,COc1cc2c(cc1OCCCN1CCN(CCCOc3cc4c(cc3OC)C(=O)N3CCC[C@H]3C=N4)CC1)C=CC(C)(C)O2,-100% (active)
16,Oc1c(I)cc(I)cc1CNCCN(Cc1ccccn1)Cc1ccccn1,-14% (active)
17,O=CN1N=C(c2cccc(Nc3ccnc4cc(Cl)ccc34)c2)CC1c1ccccc1 (stereo not given),49.5% (inactive)
18,COc1cc2c(cc1OC)C(C)N(S(N)(=O)=O)CC2 (stereo not given),106% (inactive)
19,CCCC/C(CC)=N\NS(=O)(=O)c1ccc([N+](=O)[O-])cc1,108% (inactive)
20,O=[N+]([O-])c1ccc(O)cc1Br,109% (inactive)

# System: SK-MEL-2 melanoma
# Experiment: as above
# Conditions: 10 µM unless noted
row,SMILES,growth
1,COc1ccc(C(O)c2cc3c(N)c(C(=O)Nc4cccc(Br)c4)sc3nc2C)cc1 (stereo not given),33.9% (inactive)
2,CC/C(=C(/c1ccc(Cl)cc1)c1ccc(OCCN2CCCCC2)cc1)c1ccc(OC)cc1,90.6% (inactive)
3,CCOC(=O)c1c2c(n3cccc(F)c13)C(=O)c1ncccc1C2=O,72.4% (inactive)
4,CC(=O)O[C@@H]1C[C@]2(C(C)C)O[C@@]1(C)[C@@H]1CCC(C)=C1[C@@H]2OC(=O)/C=C/c1ccccc1,89.7% (inactive)
5,O=C(O)c1ccc(-n2cc(/C=N/Nc3ccccc3)c(-c3ccc(F)cc3F)n2)cc1,15.4% (inactive)
6,O=C(NCc1ccc(Cl)cc1Cl)C1CCC(=O)N1c1cccs1 (stereo not given),91.2% (inactive)
7,CCSc1oc(-c2ccccc2)nc1[P+](c1ccccc1)(c1ccccc1)c1ccccc1,-9.57% (active)
8,O=C1C(=O)N(Cc2ccc(-c3ccccc3)cc2)c2ccc(OC(F)(F)F)cc21,69.7% (inactive)
9,Cc1nc2sc(C(=O)Nc3ccc(Br)cc3)c(N)c2cc1C(O)c1ccccc1 (stereo not given),81.5% (inactive)
10,O=C(Cn1cc(CSc2nc3ccccc3o2)nn1)Nc1ccc(F)cc1F,114% (inactive)
11,COC(=O)c1nc(-c2ccc(C)cc2)oc1S(=O)(=O)c1cccc(OC)c1,95.9% (inactive)
12,COc1ccc(C/C(C)=C(/c2ccc(OCCN(C)C)cc2)c2ccc(OC(=O)NCc3ccccc3)cc2)cc1,90.5% (inactive)
13,COc1ccc(/C=C(\C#N)n2nnc3cc(F)c(F)cc32)cc1,50.9% (inactive)
14,COC(=O)c1c2c(c(C)[n+]([O-])c1C)C(=O)C(NCc1cccc(OC)c1)=CC2=O,64.3% (inactive)
15,COc1ccc(-c2nc3cc(C(=O)NCc4ccccc4)ccc3n2C2CCCCC2)cc1,91.3% (inactive)
16,CCN(CC)CCn1c2ccc(OC)cc2c2sc3cc(OC)ccc3c(=O)c21,63.5% (inactive)
17,COc1ccc(C(=O)N2c3ccccc3Sc3ccccc32)c(OC)c1,38.3% (inactive)
18,CCN1CCN(C(=O)[C@]23CCC(C)(C)C[C@@H]2C2=CC[C@@H]4[C@@]5(C)CCC(=O)C(C)(C)[C@@H]5CC[C@@]4(C)[C@]2(C)CC3)CC1,77.1% (inactive)
19,Clc1ccc2c(NC3CCC(N4CCOCC4)CC3)ccnc2c1 (stereo not given),113% (inactive)
20,CCCOC(=O)Nc1nc2ccc(SCC(C)C)cc2s1,48.6% (inactive)

row,SMILES,growth
1,COc1ccc(Nc2ncc(Br)c(NCCCNC(=O)c3cccs3)n2)cc1,46.8% (inactive)
2,N#Cc1c(-c2ccccc2)cc(-c2ccc(Nc3nc(Nc4ccc(Cl)cc4)nc(Nc4ccc(Cl)cc4)n3)cc2)nc1N,34% (inactive)
3,COC(=O)c1c(C)c2n(c1C)C(=O)C(c1ccccc1)=C2,77.7% (inactive)
4,COc1ccc(Nc2ncc(Br)c(NCCCNC(=O)C3CCCC3)n2)cc1,63.6% (inactive)
5,C=CCn1c(C)nc2ccc(Nc3nc(Nc4ccc5nc(C)n(CC=C)c5c4)c4ccccc4n3)cc21,-83.8% (active)
6,O=C(O)c1cn(C2CC2)c2cc(N3CCN(Cc4ccc5ccccc5c4O)CC3)c(F)cc2c1=O,76.3% (inactive)
7,N#C/C(=C\c1c(-c2ccccc2)[nH]c2ccccc12)C(N)=O,111% (inactive)
8,COc1ccc(C2CC(c3ccc(Nc4nc(Nc5ccccc5)nc(Nc5ccccc5)n4)cc3)=NN2C(C)=O)cc1 (stereo not given),68.5% (inactive)
9,COc1cc2c(c(OC)c1OC)CCC(c1cccc(C(=O)Nc3cccc(Cl)c3)c1)O2 (stereo not given),58.3% (inactive)
10,COc1cc(OCc2cccc(Br)c2C)cc(OC)c1C=O,88% (inactive)
11,COC1=CC(c2ccc[nH]2)=N/C1=C\c1[nH]c(C)c(C(=O)OC(C)C)c1C,-61.6% (active)
12,CCCc1c(OC(=O)c2ccccc2)nc2[nH]c(=O)sc2c1C,107% (inactive)
13,CN(C)c1ccc(-c2c(C#N)c(N)nn2C(=O)c2ccc(NC(=O)c3ccccn3)cc2)cc1,105% (inactive)
14,CC1CCN(CCOc2ccc(CNc3ccc4nc(CCC5CCCCC5)[nH]c4c3)cc2)CC1,-49.9% (active)
15,COc1cc2c(cc1OCCCN1CCN(CCCOc3cc4c(cc3OC)C(=O)N3CCC[C@H]3C=N4)CC1)C=CC(C)(C)O2,-77% (active)
16,Oc1c(I)cc(I)cc1CNCCN(Cc1ccccn1)Cc1ccccn1,-52.4% (active)
17,O=CN1N=C(c2cccc(Nc3ccnc4cc(Cl)ccc34)c2)CC1c1ccccc1 (stereo not given),1.53% (active)
18,COc1cc2c(cc1OC)C(C)N(S(N)(=O)=O)CC2 (stereo not given),106% (inactive)
19,CCCC/C(CC)=N\NS(=O)(=O)c1ccc([N+](=O)[O-])cc1,94.6% (inactive)
20,O=[N+]([O-])c1ccc(O)cc1Br,97.8% (inactive)
